According to ChEMBL document CHEMBL4513146, “CO-ADD screening of Karazin Kharkiv National University (Ukraine) compounds”:
Results with a measured potency or affinity are listed apart.

These compounds were tested on Staphylococcus aureus. Conditions: Concentration 32 ug.mL-1;; ASSAY_TEST Inhibition of Bacterial Growth; detection method Absorption (OD600); MEDIA CAMHB; plate type 384well; NBS; CORNING #3640; time 18 hr.
For `COc1ccc(CNC(=O)CCc2nnc3c4cc(-c5ccc(Cl)cc5)nn4ccn23)cc1OC`, the Inhibition was 3.74%.
`COc1cccc(Cn2nc3c(=O)n(-c4cccc(Cl)c4C)ccn3c2=O)c1` was tested, and the Inhibition was -6.87%.
`Cc1ccc(Oc2nccn3c(=O)n(CC(=O)Nc4ccc(Cl)cc4F)nc23)cc1` gave an Inhibition of 5.22%.
Compound `COc1ccccc1-n1ccn2c(SCC(=O)Nc3ccc4c(c3)OCO4)nnc2c1=O` has an Inhibition of 7.67%.
With `COc1cccc(-n2ccn3c(-c4ccc([N+](=O)[O-])cc4)nnc3c2=O)c1` the Inhibition was 5.77%.
In the case of `Cc1ccc(-c2ccc3nnc(CCC(=O)N4CCN(C(=O)c5ccco5)CC4)n3n2)cc1C`, the Inhibition was 7.73%.
With `Cc1oc(-c2cccc(Cl)c2)nc1CSc1nc2ccccc2n2c(C)nnc12` the Inhibition was 0.94%.
Work on `COc1cccc(Sc2nc3ccccc3n3c(=O)n(CC(=O)N4CCCc5ccccc54)nc23)c1` yielded an Inhibition of -3.45%.
For `COc1ccc(NC(=O)Cn2nc3nc(N4CCOCC4)ccn3c2=O)cc1Cl`, the Inhibition was 7.8%.
`Cc1ccc(-c2ccc3nn(Cc4cccc(Cl)c4)c(=O)n3n2)cc1C` was tested, and the Inhibition was 8.16%.
For `COc1ccc(-c2cc3c4nnc(CCC(=O)NCc5ccccc5Cl)n4ccn3n2)cc1`, the Inhibition was 0.8%.
Work on `COc1ccc(NC(=O)Cn2nc3c4cc(-c5ccc(C)c(C)c5)nn4ccn3c2=O)cc1` yielded an Inhibition of 11.77%.
`CN(Cc1ccccc1)C(=O)CSc1nnc2c3cc(-c4ccccc4)nn3ccn12` showed an Inhibition of 11.08%.
Work on `COc1ccc(NC(=O)Cn2c(=O)c3nnc(C(C)C)n3c3ccccc32)cc1Cl` yielded an Inhibition of 10.36%.
For `Cc1cc(C)cc(Nc2nc(C)cc3nn(CC(=O)NC4CCCCC4)c(=O)n23)c1`, the Inhibition was 14.04%.
With `N#CCSc1nnc2c(=O)n(-c3ccccc3)ccn12` the Inhibition was 13.33%.
For `Cc1ccc(NC(=O)Cn2c(=O)c3nnc(C(C)C)n3c3ccccc32)cc1F`, the Inhibition was 13.81%.
Work on `Cc1cccc(C)c1NC(=O)Cn1nc2c(SC3CCCCC3)nccn2c1=O` yielded an Inhibition of 9.56%.
`COc1cccc(Oc2nccn3c(=O)n(CC(=O)Nc4cc(F)ccc4F)nc23)c1` showed an Inhibition of 10.86%.
`Cc1cc2nn(CC(=O)NC3CCCCC3)c(=O)n2c(Nc2ccc(F)c(C)c2)n1` gave an Inhibition of 11.08%.
`O=C(Cn1nc2c(SC3CCCCC3)nccn2c1=O)N1CCN(c2ccccc2)CC1` showed an Inhibition of 2.31%.
For `O=c1n(Cc2ccc(Cl)cc2)nc2ccc(-c3ccccc3)nn12`, the Inhibition was 3.14%.
`CCCn1c(=O)c2sccc2n2c(=O)n(CC(=O)c3ccccc3)nc12` showed an Inhibition of 3.8%.
`O=C(CSc1nnc2ccc(C(=O)Nc3cccc(F)c3)cn12)Nc1ccc(F)c(F)c1` gave an Inhibition of 8.43%.
In the case of `Cc1cc2nn(CC(=O)Nc3cc(F)cc(F)c3)c(=O)n2c(Nc2ccc(F)c(C)c2)n1`, the Inhibition was 7.29%.

The compounds below were run on Escherichia coli. Conditions: Concentration 32 ug.mL-1;; ASSAY_TEST Inhibition of Bacterial Growth; detection method Absorption (OD600); MEDIA CAMHB; plate type 384well; NBS; CORNING #3640; time 18 hr.
`O=C(CSc1nnc2c(=O)n(-c3ccc(F)cc3)ccn12)N1CCN(c2ccc(F)cc2)CC1` showed an Inhibition of -2.88%.
For `O=C(Cn1nc2c3cc(-c4ccccc4)nn3ccn2c1=O)N1CCCc2ccccc21`, the Inhibition was 2.28%.
`Cn1c(=O)c2ccc(C(=O)NC3CCCC3)cc2n2c(SCc3c(F)cccc3Cl)nnc12` gave an Inhibition of 0.61%.
For `CCc1ccc(NC(=O)CSc2nnc3ccc(C(=O)Nc4cccc(F)c4)cn23)cc1`, the Inhibition was -4.13%.
`CCCCOc1ccc(-c2cc3c4nnc(SCC(=O)Nc5ccc(C)c(C)c5)n4ccn3n2)cc1` showed an Inhibition of -4.59%.
`CCOc1ccccc1NC(=O)Cn1c(=O)c2nnc(C(C)C)n2c2ccccc21` showed an Inhibition of 5%.
Work on `O=C(Cn1nc2n(Cc3ccc(F)cc3)c(=O)c3ccccc3n2c1=O)Nc1ccc2c(c1)OCO2` yielded an Inhibition of -3.01%.
`CCCCc1ccc(NC(=O)Cn2nc3ccc(C(=O)Nc4ccc(OC)cc4)cn3c2=O)cc1` was tested, and the Inhibition was -4.6%.
For `Cc1ccc(Sc2nccn3c(=O)n(CC(=O)Nc4ccc(Br)cc4C)nc23)c(C)c1`, the Inhibition was -16.85%.
`CC(C)(C)Sc1ccc2nn(CC(=O)N3CCN(c4ccc(F)cc4)CC3)c(=O)n2n1` showed an Inhibition of 5.62%.
Work on `Cc1ccccc1NC(=O)Cn1nc2c3cc(-c4ccc(Cl)cc4)nn3ccn2c1=O` yielded an Inhibition of 4.06%.
With `Cc1ccc(Oc2nccn3c(=O)n(CC(=O)NCCC4=CCCCC4)nc23)cc1` the Inhibition was -4.1%.
`Cc1ccc(-c2cc3c4nnc(CCC(=O)NCCCc5ccccc5)n4ccn3n2)cc1C` was tested, and the Inhibition was 1.28%.
Work on `COc1ccc(NC(=O)CSc2nc3ccccc3n3c(C(C)C)nnc23)c(OC)c1` yielded an Inhibition of -5.84%.
`COc1ccc(CNC(=O)CCc2nnc3c4cc(-c5ccc(Cl)cc5)nn4ccn23)cc1OC` gave an Inhibition of 1.66%.
In the case of `COc1cccc(Cn2nc3c(=O)n(-c4cccc(Cl)c4C)ccn3c2=O)c1`, the Inhibition was -16.22%.
Work on `Cc1ccc(Oc2nccn3c(=O)n(CC(=O)Nc4ccc(Cl)cc4F)nc23)cc1` yielded an Inhibition of -5.2%.
`COc1ccccc1-n1ccn2c(SCC(=O)Nc3ccc4c(c3)OCO4)nnc2c1=O` showed an Inhibition of -8.08%.
In the case of `COc1cccc(-n2ccn3c(-c4ccc([N+](=O)[O-])cc4)nnc3c2=O)c1`, the Inhibition was -8.12%.
`Cc1ccc(-c2ccc3nnc(CCC(=O)N4CCN(C(=O)c5ccco5)CC4)n3n2)cc1C` was tested, and the Inhibition was -0.43%.
For `Cc1oc(-c2cccc(Cl)c2)nc1CSc1nc2ccccc2n2c(C)nnc12`, the Inhibition was 1.96%.
`COc1cccc(Sc2nc3ccccc3n3c(=O)n(CC(=O)N4CCCc5ccccc54)nc23)c1` was tested, and the Inhibition was -7.6%.
For `COc1ccc(NC(=O)Cn2nc3nc(N4CCOCC4)ccn3c2=O)cc1Cl`, the Inhibition was -5.98%.
`Cc1ccc(-c2ccc3nn(Cc4cccc(Cl)c4)c(=O)n3n2)cc1C` showed an Inhibition of -3.9%.
For `COc1ccc(-c2cc3c4nnc(CCC(=O)NCc5ccccc5Cl)n4ccn3n2)cc1`, the Inhibition was -2.58%.
`COc1ccc(NC(=O)Cn2nc3c4cc(-c5ccc(C)c(C)c5)nn4ccn3c2=O)cc1` was tested, and the Inhibition was -2.93%.
With `CN(Cc1ccccc1)C(=O)CSc1nnc2c3cc(-c4ccccc4)nn3ccn12` the Inhibition was -11.2%.
For `COc1ccc(NC(=O)Cn2c(=O)c3nnc(C(C)C)n3c3ccccc32)cc1Cl`, the Inhibition was 0.69%.
With `Cc1cc(C)cc(Nc2nc(C)cc3nn(CC(=O)NC4CCCCC4)c(=O)n23)c1` the Inhibition was -1.15%.
Compound `N#CCSc1nnc2c(=O)n(-c3ccccc3)ccn12` has an Inhibition of 0.91%.
Work on `Cc1ccc(NC(=O)Cn2c(=O)c3nnc(C(C)C)n3c3ccccc32)cc1F` yielded an Inhibition of 1.95%.
In the case of `Cc1cccc(C)c1NC(=O)Cn1nc2c(SC3CCCCC3)nccn2c1=O`, the Inhibition was -6.16%.
`COc1cccc(Oc2nccn3c(=O)n(CC(=O)Nc4cc(F)ccc4F)nc23)c1` showed an Inhibition of -7.76%.
Compound `Cc1cc2nn(CC(=O)NC3CCCCC3)c(=O)n2c(Nc2ccc(F)c(C)c2)n1` has an Inhibition of 0.19%.
`O=C(Cn1nc2c(SC3CCCCC3)nccn2c1=O)N1CCN(c2ccccc2)CC1` gave an Inhibition of 0.18%.
In the case of `O=c1n(Cc2ccc(Cl)cc2)nc2ccc(-c3ccccc3)nn12`, the Inhibition was -1.49%.
With `CCCn1c(=O)c2sccc2n2c(=O)n(CC(=O)c3ccccc3)nc12` the Inhibition was 2.71%.
`O=C(CSc1nnc2ccc(C(=O)Nc3cccc(F)c3)cn12)Nc1ccc(F)c(F)c1` was tested, and the Inhibition was 1.09%.
For `Cc1cc2nn(CC(=O)Nc3cc(F)cc(F)c3)c(=O)n2c(Nc2ccc(F)c(C)c2)n1`, the Inhibition was -2.56%.
